The target in test [1] is Protein kinase C alpha type (Homo sapiens) (UniProt P17252). To be noted: at 1 µM.
Test [2] shares this target. The conditions noted are these: at 10 µM.
Test [3] has as its target Protein kinase C beta type (Homo sapiens) (UniProt P05771). The conditions noted are these: at 1 µM.
The target is the same in test [4]. The conditions noted are these: at 10 µM.
The target is the same in test [5]. The conditions noted are these: at 1 µM. This is another data set of the same source.
For test [6] the target is unchanged. To be noted: at 10 µM. The source holds these as a separate data set.
The target in test [7] is Protein kinase C gamma type (Homo sapiens) (UniProt P05129). To be noted: at 1 µM.
Test [8] shares this target. To be noted: at 10 µM.
The target in test [9] is Protein kinase C delta type (Homo sapiens) (UniProt Q05655). The conditions noted are these: at 1 µM.
Test [10] shares this target. To be noted: at 10 µM.
Test [11] addresses T1, Protein kinase C epsilon type (Homo sapiens) (UniProt Q02156).
T1 sequence (whole entry): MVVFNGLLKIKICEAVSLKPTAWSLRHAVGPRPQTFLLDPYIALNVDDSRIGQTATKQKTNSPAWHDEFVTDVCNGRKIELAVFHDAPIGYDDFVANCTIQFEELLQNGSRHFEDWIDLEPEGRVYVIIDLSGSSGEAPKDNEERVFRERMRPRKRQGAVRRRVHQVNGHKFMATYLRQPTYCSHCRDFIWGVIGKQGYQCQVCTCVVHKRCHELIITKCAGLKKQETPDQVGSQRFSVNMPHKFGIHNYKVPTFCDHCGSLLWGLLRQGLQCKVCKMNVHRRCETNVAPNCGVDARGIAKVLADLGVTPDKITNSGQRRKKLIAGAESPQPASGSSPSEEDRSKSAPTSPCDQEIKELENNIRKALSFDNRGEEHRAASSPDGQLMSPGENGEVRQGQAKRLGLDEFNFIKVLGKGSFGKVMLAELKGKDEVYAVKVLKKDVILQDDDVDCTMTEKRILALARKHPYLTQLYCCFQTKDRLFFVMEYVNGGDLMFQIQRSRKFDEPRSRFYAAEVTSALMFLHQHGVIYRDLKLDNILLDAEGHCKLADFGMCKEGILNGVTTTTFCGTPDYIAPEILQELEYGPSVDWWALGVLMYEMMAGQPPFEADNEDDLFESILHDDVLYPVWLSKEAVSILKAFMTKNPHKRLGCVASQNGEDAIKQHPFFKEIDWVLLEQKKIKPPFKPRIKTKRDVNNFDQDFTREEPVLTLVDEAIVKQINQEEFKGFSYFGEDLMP
The conditions noted are these: at 1 µM.

In test [12] the target is T1, Protein kinase C epsilon type (Homo sapiens). The conditions noted are these: at 10 µM.

Each structure is given as a SMILES string.

Protein kinase C beta type (Homo sapiens), sequence (P05771 2-671 limits assumed): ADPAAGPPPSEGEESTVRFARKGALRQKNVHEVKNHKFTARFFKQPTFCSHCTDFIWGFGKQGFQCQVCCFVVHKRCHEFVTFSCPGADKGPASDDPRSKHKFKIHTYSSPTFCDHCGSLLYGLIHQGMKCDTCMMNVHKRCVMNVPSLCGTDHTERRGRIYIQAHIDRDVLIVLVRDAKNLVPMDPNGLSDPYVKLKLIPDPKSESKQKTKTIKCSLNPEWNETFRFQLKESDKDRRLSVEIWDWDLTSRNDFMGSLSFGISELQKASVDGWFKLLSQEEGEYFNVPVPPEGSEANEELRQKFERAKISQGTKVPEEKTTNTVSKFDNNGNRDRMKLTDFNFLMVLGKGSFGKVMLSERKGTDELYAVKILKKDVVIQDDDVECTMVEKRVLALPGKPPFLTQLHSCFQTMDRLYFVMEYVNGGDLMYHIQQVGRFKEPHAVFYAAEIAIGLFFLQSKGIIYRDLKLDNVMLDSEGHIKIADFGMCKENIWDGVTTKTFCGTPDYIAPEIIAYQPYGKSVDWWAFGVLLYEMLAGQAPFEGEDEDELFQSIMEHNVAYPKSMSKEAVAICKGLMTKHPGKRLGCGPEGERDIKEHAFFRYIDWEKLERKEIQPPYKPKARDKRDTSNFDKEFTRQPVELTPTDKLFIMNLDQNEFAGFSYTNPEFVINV
Protein kinase C delta type (Homo sapiens), sequence (Q05655 whole entry, looked up): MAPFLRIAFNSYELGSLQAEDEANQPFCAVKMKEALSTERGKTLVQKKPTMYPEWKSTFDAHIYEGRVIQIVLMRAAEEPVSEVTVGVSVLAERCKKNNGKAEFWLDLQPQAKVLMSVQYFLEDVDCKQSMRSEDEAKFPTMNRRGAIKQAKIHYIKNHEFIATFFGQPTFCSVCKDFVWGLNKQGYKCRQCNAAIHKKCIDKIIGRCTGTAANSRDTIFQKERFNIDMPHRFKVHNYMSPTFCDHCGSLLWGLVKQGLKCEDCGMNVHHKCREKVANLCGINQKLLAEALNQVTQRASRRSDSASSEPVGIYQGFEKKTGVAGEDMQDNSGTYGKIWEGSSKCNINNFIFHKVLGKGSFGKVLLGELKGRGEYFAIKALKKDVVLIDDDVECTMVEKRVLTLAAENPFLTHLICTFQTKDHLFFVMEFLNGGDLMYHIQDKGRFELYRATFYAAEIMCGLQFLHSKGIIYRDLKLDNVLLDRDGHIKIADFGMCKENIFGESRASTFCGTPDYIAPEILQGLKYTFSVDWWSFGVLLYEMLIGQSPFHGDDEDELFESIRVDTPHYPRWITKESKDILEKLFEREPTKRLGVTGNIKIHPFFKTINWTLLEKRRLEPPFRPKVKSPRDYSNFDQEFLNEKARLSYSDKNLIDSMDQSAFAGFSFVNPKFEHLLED

For `CNc1cc2c(Nc3cccc(Br)c3)ncnc2cn1`, the residual activity in test [1] came out at 106%; in test [2], 95%; in test [3] it was 118%; in [4], 105%; in test [5], 104%; in test [6], 103%. Further, the residual activity in test [7] worked out at 109%; in test [8] it was 94%; in [9], 104%; in [10] it was 105%; in test [11], 96%; in [12] it was 99%.

Turning to `CC(C)n1cnc2/c(=N/c3cccc(Cl)c3)nc(NCCO)[nH]c21`, the residual activity in [1] is 101%; in test [2], 63%; in [3], 104%; in test [4], 89%; in test [5], 101%; in test [6], 100%. For the same compound, the residual activity in [7] amounted to 99%; in test [8], 70%; in test [9], 96%; in test [10], 82%; in [11] it was 75%; in test [12], 92%.

As for `Cc1nc2cc3nc(-c4cccs4)cnc3cc2n1C`, the residual activity in test [1] was determined as 111%; in [2], 96%; in test [3], 107%; in test [4] it was 105%; in [5] it was 99%; in test [6], 99%. Also, the residual activity stood at 110% in [7]; 104% in test [8]; 98% in test [9]; 106% in [10]; 104% in test [11]; 89% in test [12].

Consider `CO[C@@H]1[C@H](N(C)C(=O)c2ccccc2)C[C@H]2O[C@]1(C)n1c3ccccc3c3c4c(c5c6ccccc6n2c5c31)C(=O)NC4`, for which the residual activity is 36% in [1]; 14% in test [2]; 66% in [3]; 14% in [4]; 61% in test [5]; 45% in test [6]. Also, the residual activity in [7] came to 15%; in test [8], 6%; in test [9], 21%; in test [10], 9%; in test [11] it was 42%; in test [12], 14%.

Consider `O=C(Nc1cccc(Nc2cc(Nc3cccc(C(F)(F)F)c3)ncn2)c1)C1CC1`, for which the residual activity in test [1] was 102%; in [2], 101%; in test [3] it was 105%; in [4], 104%; in test [5] it was 98%; in [6], 97%. For the same compound, the residual activity is 112% in [7]; 106% in test [8]; 93% in test [9]; 94% in test [10]; 90% in test [11]; 97% in test [12].

For `COc1cc2ncnc(Nc3ccc(O)c(Br)c3)c2cc1OC`, the residual activity was determined as 107% in [1]; 109% in [2]; 97% in test [3]; 83% in test [4]; 94% in test [5]; 97% in test [6]. For the same compound, the residual activity in test [7] amounted to 102%; in test [8], 100%; in test [9], 100%; in test [10] it was 81%; in test [11], 89%; in test [12], 83%.

In the case of `Oc1c2ccccc2c2c3c(cccc13)N=N2`, the residual activity in [1] came to 98%; in test [2] it was 73%; in [3], 102%; in test [4], 104%; in [5] it was 108%; in [6], 102%. Further, the residual activity in test [7] is 73%; in test [8] it was 30%; in test [9], 99%; in [10] it was 71%; in [11] it was 101%; in [12] it was 84%.

In the case of `Cn1nc2c3c(cccc31)C(=O)c1ccccc1-2`, the residual activity in [1] stood at 101%; in [2], 97%; in [3] it was 107%; in test [4], 104%; in test [5] it was 109%; in test [6] it was 103%. Moreover, the residual activity stood at 90% in test [7]; 101% in test [8]; 104% in test [9]; 108% in [10]; 106% in [11]; 98% in test [12].

For `NC(=O)c1ccc2[nH]c(-c3ccc(Oc4ccc(Cl)cc4)cc3)nc2c1`, the residual activity in test [1] was 99%; in [2], 90%; in [3] it was 111%; in [4], 93%; in test [5], 95%; in test [6], 100%. The residual activity in test [7] was determined as 90%; in [8], 108%; in test [9] it was 104%; in test [10], 107%; in test [11], 95%; in test [12], 85%.

Take `O=C1NC(=O)/C(=C\c2ccc3nccnc3c2)S1`: the residual activity in test [1] was 108%; in test [2] it was 88%; in [3], 124%; in test [4] it was 121%; in test [5] it was 101%; in test [6], 100%. For the same compound, the residual activity came out at 109% in test [7]; 83% in test [8]; 99% in test [9]; 81% in [10]; 105% in test [11]; 95% in test [12].

Take `CCC(=O)Nc1ccc2ncnc(Nc3cccc(Br)c3)c2c1`: the residual activity in test [1] amounted to 100%; in [2], 91%; in [3] it was 117%; in [4] it was 99%; in test [5], 108%; in [6] it was 104%. In addition, the residual activity in test [7] is 109%; in test [8], 100%; in [9], 101%; in [10] it was 113%; in [11], 79%; in test [12], 110%.

With `Ic1cccc(CSc2nnc(-c3ccncc3)o2)c1`, the residual activity in test [1] worked out at 96%; in test [2] it was 95%; in test [3] it was 107%; in [4], 102%; in test [5] it was 95%; in test [6] it was 92%. For the same compound, the residual activity in test [7] turned out to be 97%; in [8] it was 104%; in test [9] it was 100%; in test [10], 101%; in test [11] it was 88%; in test [12], 88%.

`Oc1n[nH]c2nnc(-c3c(-c4ccccc4)nn4ccccc34)cc12`: the residual activity is 102% in [1]; 92% in test [2]; 94% in [3]; 98% in test [4]; 103% in [5]; 97% in test [6]. In addition, the residual activity in [7] worked out at 96%; in test [8], 103%; in test [9], 99%; in test [10] it was 95%; in test [11], 97%; in [12] it was 98%.

Regarding `CC[n+]1c(/C=C/N(C)c2ccccc2)n(-c2ccccc2)c2ccc(-c3nc4ccccc4s3)cc21`, the residual activity in test [1] came out at 112%; in test [2], 103%; in test [3] it was 103%; in test [4], 97%; in [5], 96%; in test [6], 92%. The residual activity in test [7] is 115%; in test [8], 110%; in [9], 100%; in test [10] it was 102%; in test [11] it was 101%; in [12], 107%.

As to `C[C@@H](N)[C@H]1CC[C@H](C(=O)Nc2ccncc2)CC1`, the residual activity in test [1] worked out at 94%; in test [2], 84%; in test [3], 101%; in [4], 87%; in [5], 81%; in test [6], 34%. For the same compound, the residual activity in [7] was found to be 97%; in test [8], 96%; in test [9] it was 48%; in test [10], 12%; in test [11] it was 71%; in [12], 31%.

For the compound `Nc1nc(Nc2ccc(S(N)(=O)=O)cc2)nn1C(=S)Nc1c(F)cccc1F`, the residual activity is 51% in [1]; 18% in test [2]; 84% in test [3]; 38% in test [4]; 88% in test [5]; 78% in test [6]. Further, the residual activity is 71% in [7]; 66% in test [8]; 10% in test [9]; 9% in test [10]; 30% in [11]; 8% in test [12].

The record behind these values is ChEMBL document CHEMBL2218924, “A broad activity screen in support of a chemogenomic map for kinase signalling research and drug discovery” (Biochem J, 2013).
